# Tau fil binding = qHTS Assay for Tau Filament Binding. Microtubule-associated protein tau (Homo sapiens), P10636. 71,000 compounds, 2% hits. Potency, µM (titrated, usually from 57.1 µM), inactives show at the top dose activity change, negative = inhibition. recombinant tau filaments, thioflavin S fluorescence, 15 h; filaments grown with octadecylsulfate alongside compound. AID 596, 2007;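 also: potency is read from the fitted curve at half-maximal effect; % is scaled to controls: 0 for no effect and ±100 for the full control effect; actives lower thioflavin S fluorescence by blocking filaments or displacing dye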
# Target sequence (P10636 whole entry, looked up): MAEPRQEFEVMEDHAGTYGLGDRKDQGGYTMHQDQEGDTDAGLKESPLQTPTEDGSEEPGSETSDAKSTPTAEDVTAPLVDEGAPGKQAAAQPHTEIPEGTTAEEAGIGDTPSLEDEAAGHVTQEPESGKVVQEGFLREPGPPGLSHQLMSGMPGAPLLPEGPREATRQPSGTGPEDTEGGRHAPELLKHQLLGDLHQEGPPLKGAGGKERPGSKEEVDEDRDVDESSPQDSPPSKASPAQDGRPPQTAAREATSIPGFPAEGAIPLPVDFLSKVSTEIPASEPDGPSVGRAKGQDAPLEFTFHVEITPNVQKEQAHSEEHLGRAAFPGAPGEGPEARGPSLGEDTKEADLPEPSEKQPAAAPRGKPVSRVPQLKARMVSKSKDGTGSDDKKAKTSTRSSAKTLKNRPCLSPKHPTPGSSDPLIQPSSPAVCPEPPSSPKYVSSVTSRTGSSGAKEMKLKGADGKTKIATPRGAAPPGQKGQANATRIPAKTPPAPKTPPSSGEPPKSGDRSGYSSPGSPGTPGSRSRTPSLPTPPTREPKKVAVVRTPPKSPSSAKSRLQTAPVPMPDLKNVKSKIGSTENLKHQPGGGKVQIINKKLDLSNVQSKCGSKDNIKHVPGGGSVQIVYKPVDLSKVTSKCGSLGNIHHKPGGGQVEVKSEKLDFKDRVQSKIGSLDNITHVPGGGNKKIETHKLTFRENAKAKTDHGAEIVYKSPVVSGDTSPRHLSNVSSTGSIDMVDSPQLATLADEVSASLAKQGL
#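 Recombinant tau protein (human, 1 uM final) plus 30 uM ODS in HEPES pH 7.4 with NaCl, DTT and thioflavine S. Compound present from the start; fluorescence at 510 nm after 15 h, 37 C.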
# Pol III holo inh = qHTS Assay for Inhibitors of DNA Polymerase III Holoenzyme System; AID 603, 2007; Potency, µM (highest dose often 57.1 µM), for inactives: at the highest dose activity change, negative = inhibition; reconstituted DNA polymerase III holoenzyme replication, biochemical; 71,000 compounds, 0.25% hits; also: potency is read from the fitted curve at half-maximal effect; % is scaled to controls: 0 for no effect and ±100 for the full control effect
#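 Reconstituted *E. coli* holoenzyme (0.35 nM Pol III, 1 nM beta, 154 nM SSB, 2 nM primase) was preincubated with compound for 15 min at RT. Synthesis on 1.4 nM ssM13Gori ran 35 min, then was stopped with PicoGreen/EDTA and read as dsDNA fluorescence.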
# YjeE inh = qHTS Assay for Inhibitors of YjeE; tRNA threonylcarbamoyladenosine biosynthesis protein TsaE (Escherichia coli (strain …; Potency, µM; purified YjeE enzyme, qHTS inhibition assay; 71,000 compounds, 0.05% hits
#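 Fluorescence polarization of a BODIPY Texas Red–ADP probe (2 uM) bound to purified YjeE (10 uM) was read after 15 min room-temperature incubation with compounds. Loss of polarization marks inhibitors; ADP serves as titrated control.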
# p53ts 32C kill = qHTS Screen for Compounds that Selectively Target Cancer Cells with p53 Mutations: Cytotoxicity of p53ts Cells at the Permissive Temperature; H1299-p53A138V at 32C, ATP luminescence viability, 24 h; Potency, µM (highest dose often 46.1 µM), inactives show at the top dose activity change, negative = cytotoxicity, most hits filed as cytotoxic; 130,000 compounds, 0.93% hits; AID 924, 2007;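 also: potency is read from the fitted curve at half-maximal effect; 0% = DMSO and -100% = full killing by reference compound; nearly all actives have a fitted effect of over 55% in size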
#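 Cells: H1299 p53ts (A138V), 600/well, pre-incubated 16–30 h at 37C. Cpd up to 46 uM, 24 h, 32C. Readout: ATPlite luminescence, 20 min RT. Normalization: DMSO vs tamoxifen 100 uM. AC50 by Hill equation.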
# ERK AVP block = qHTS Assay for Inhibitors of the ERK Signaling Pathway using a Homogeneous Screening Assay; HEK293-V1b, vasopressin-stimulated pERK AlphaScreen; Potency, µM (series often up to 57.5 µM), inactives show at the highest dose activity, negative = inhibition, hits mostly inhibitors; 72,000 compounds, 0.99% hits; also: potency is read from the fitted curve at half-maximal effect; % is scaled to controls: 0 for no effect and ±100 for the full control effect; nearly all actives have a fitted effect of over 55% in size
#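 HEK293 cells stably expressing V1b receptor, seeded overnight in 1% FBS, were treated with compounds for 30 min at 37C, then stimulated 5 min with 25 nM vasopressin; phospho-ERK read by AlphaScreen SureFire after lysis.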
# p53ts 39C tox = qHTS Screen for Compounds that Selectively Target Cancer Cells with p53 Mutations: Cytotoxicity of p53ts Cells at the Nonpermissive Temperature; H1299-p53A138V viability at 39C, ATP luminescence, 24 h; 130,000 compounds, 1.5% hits; Potency, µM (titrated, usually from 46.1 µM), for inactives: at the top dose activity change, negative = cell killing, most hits filed as cytotoxic; also: potency is read from the fitted curve at half-maximal effect; % is scaled to controls: 0 for no effect and ±100 for the full control effect; nearly all actives have a fitted effect of over 55% in size
# An asterisk follows results filed as active; i = inactive; ? = inconclusive; · = no result given; ! = not active in a repeat; [ ] = another dose, or the depositor's remark. Hits are enriched below; roughly 3.2% of the tested compounds scored in any of these assays. Calls follow the shape of the dose curve; as a rule, active = well fitted curve in the direction sought with a large enough effect; inconclusive = small, poorly fitted or top-dose-only effect, or another doubt; inactive = no such curve, though single readings can be large; an effect the other way counts as inactive or inconclusive.
SMILES,Tau fil binding,Pol III holo inh,YjeE inh,p53ts 32C kill,ERK AVP block,p53ts 39C tox
Cc1cc(N2CCN(S(=O)(=O)c3ccccc3)CC2)c2ccccc2n1,-18%[11.4 µM],1%[11.4 µM],i,-1%,32µM*,13%
CC(C)Oc1cc(O)c2c(=O)c(-c3ccc(O)cc3)coc2c1,34%,3%,i,?,-12%,?
CCCCN(CCCNC(=O)c1cc(Nc2ccc(OC)cc2)nc2ccccc12)Cc1ccccc1,·,·,·,-8%,·,-26%
COc1ccc(OC)c(S(=O)(=O)Nc2ccc(O)c3ccccc23)c1,25µM*,-2%,i,?,-13%,10µM*
CCCOC(=O)Nc1ccc(N2CCCCC2)cc1,-10%,-5%,i,13µM*,-19%,16µM*
Cc1nn2c(=O)cc(COC(=O)c3ccc(NC(=O)C4CCCCC4)cc3)nc2s1,·,·,·,-11%,·,-16%
O=C(Nc1ccc2nc3ccccc3nc2c1)c1ccccc1,·,·,·,?,·,10µM*
CCN(CC)S(=O)(=O)c1cccc(-c2nnc(C(=O)c3ccc(C(F)(F)F)cc3)o2)c1,16µM*,-3%,i,-7%,-3%,-15%
CN[C@@H]1[C@H](O)[C@H](NC)[C@H]2O[C@@]3(O)C(=O)C[C@@H](C)O[C@H]3O[C@@H]2[C@H]1O,·,·,·,4%,-22%,-3%
Cc1cc(C)n(-c2ccc(C(=O)OCC(=O)c3ccc(Br)s3)cc2)n1,13µM*,0%,i,12%,-20%,-6%
CC1CCN(c2nc(-c3ccc(C(C)(C)C)cc3)nc3ccccc23)CC1,·,·,·,16µM*,·,10µM*
COc1cccc(-n2ccnc2SCC(=O)Nc2c(C)cc(C)cc2C)c1,·,·,·,-3%,·,-20%
COc1cc(S(=O)(=O)Nc2ccccc2C)ccc1Cl,13µM*,-4%,i,8%,?,0%
NC(=O)c1sc2nc3c(c(-c4cccs4)c2c1N)CCCC3,-14%,-9%,i,12%,1%,6%
O=C(Nc1nc(-c2ccc(S(=O)(=O)N3CCCC3)cc2)cs1)c1cccs1,84%,-4%,i,-7%,16µM*,-10%
CN1CCN(c2cc3c(c4c2[nH]c2ccccc24)C(=O)CC(C)(C)C3)CC1,-2%,-11%,i,2%,32µM*,-26%
O=c1cc(-c2ccc(O)c(O)c2)oc2cc(O[C@@H]3O[C@@H](CO)[C@@H](O)[C@@H](O)[C@H]3O)cc(O)c12,?,1µM*,i,·,·,·
CC(=O)Nc1cccc(-c2nnc(SCC(=O)c3cc([N+](=O)[O-])ccc3Br)o2)c1,·,·,·,-22%,·,?
COc1cc(OC)c(NC(=O)CCCn2nc(C)c3sc4ccccc4c3c2=O)cc1Cl,·,·,·,-26%,·,13µM*
CCc1ccc(C(=O)c2cn(CC(=O)Nc3ccc(Cl)cc3)c3cc4c(cc3c2=O)OCO4)cc1,·,·,·,11%,·,-19%
COc1ccc(N/C(C)=C2/C(=O)C(=O)N(CCO)C2c2ccc(Br)cc2)cc1 (stereo not given),16µM*,-11%,i,11%,0%,6%
O=C(NCCc1ccccc1)c1ccc2c(c1)nc1n2CCOC1,·,·,·,13µM*,·,10µM*
CC(=O)N1CCN(c2ccc(Nc3nc(C)nc4c3oc3ccccc34)cc2)CC1,20µM*,1%,i,-17%,10µM*,14%
Nc1ccc(N=Nc2ccccc2)c(N)n1,13µM*,-6%,i,-10%,?,-13%
CCOc1ccc(NC(=O)c2nc(S(=O)(=O)Cc3ccccc3F)ncc2Cl)cc1,·,·,·,14µM*,·,7.9µM*
SMILES,Tau fil binding,Pol III holo inh,YjeE inh,p53ts 32C kill,ERK AVP block,p53ts 39C tox
CCOc1ccc(N/C=C/C(=O)c2ccccc2)c([N+](=O)[O-])c1,·,·,·,·,·,5.6µM*
O=C(Nc1cc(C(F)(F)F)ccc1Cl)c1cnn(-c2ccccc2)c1-n1cccc1,·,·,·,-9%,·,-13%
Nc1c(C(=O)NC2CC2)c2nc3ccccc3nc2n1-c1ccc2c(c1)OCO2,-12%,-4%,i,5%,?,-18%
Cc1ccc(Nc2ncnc3c2nc2n3CCCC2)c(Br)c1,·,·,·,10µM*,·,·
O=C(CN1C(=O)COc2ccc(S(=O)(=O)NC3CCCC3)cc21)NCc1ccc(Cl)cc1,·,·,·,-14%,·,·
Nc1ccc(N2CCCCC2)cc1N1CCCCC1,7.9µM*,-8%,i,24%,?,9%
O=C(Nc1ccccc1N1CCCC1)c1ccc(Br)o1,-18%,-4%,i,0%,-14%,-6%
OC1c2ccccc2-c2nc3ccccc3cc21 (stereo not given),-30%,-10%,i,?,-23%,10µM*
CCCOCC(C)OCC(C)O (stereo not given),12%,-1%,i,-1%[1.84 µM],14%,3%
Nc1cc(-c2ccccc2)ccc1O,25µM*,-4%,i,-7%,14%,-27%
COc1ccccc1CNc1cc(-c2ccccc2OC)ncn1,420%,-10%,i,13µM*,7.9µM*,?
CCOC(=O)c1c(NC(C)=O)c2c3c(sc2n1Cc1nc(-c2ccccc2Cl)oc1C)CCCC3,·,·,·,10%,·,-19%
Cc1csc(SCC(=O)c2cc(C)n(Cc3cccs3)c2C)n1,18%,-3%,i,13µM*,?,13µM*
CCn1c2ccccc2c2nc3ccccc3nc21,-13%,-12%,i,-11%,-8%,?
COc1ccc2[nH]cc(CCNc3ncncc3-c3ccoc3)c2c1,-29%,-3%,i,10%,?,8%
c1ccc(CNc2nc3ccccc3[nH]2)cc1,-12%,-4%,i,10µM*,-10%,?
Cc1cccc(C)c1Nc1c(-c2ccc(Cl)s2)nc2ncccn12,·,·,·,-8%,·,?
COc1ccc(Nc2cc(C(=O)NCCCN3CCN(C)CC3)c3ccccc3n2)c(OC)c1,13µM*,-4%,i,?,1%,?
Cc1ccc(S(=O)(=O)NC(CC(=O)O)c2ccccc2)cc1 (stereo not given),-19%,1%,i,-7%,0%,10%
CCOc1ccc(/C=C/C(=O)c2cccs2)cc1,·,·,·,25µM*,20%,-12%
Cc1ccc(-n2nc(CO)c(C(=O)NC(C)c3ccccc3)n2)cc1C (stereo not given),·,·,·,-1%,·,-10%
O=C(Nc1ccc(N2CCN(C(=O)c3ccc(Cl)cc3)CC2)cc1)c1cccnc1,10µM*,-6%,i,4%,?,5%
CCn1c2ccccc2c2cc(N)ccc21,3.2µM*,0%,i,3%,?,-3%

# High-throughput results: PubChem BioAssay, National Center for Advancing Translational Sciences (NCATS)
